Screens: PubChem BioAssay, Sanford-Burnham Center for Chemical Genomics
Compounds with a hit are over-represented: about 28% of the library has one in this group of screens.
Pyk2 oligo antag = Pyk2 (human) oligomerization antagonism. Q14289. Q293 cells, Pyk2 FERM NanoBiT luminescence; active compounds read low. z-score (the deposit names both 25 µM and 10 µM). 99,000 tested, 0.83% active. AID 1347419;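 active = Z-score of -3 or lower, scaled per plate to the spread of control and sample wells; inactive = z-score above -3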;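 note: negative z-score means lost luminescence so less FERM oligomerization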
CYP2C19 inh = blocks human cytochrome P450 2C19; P33261; CYP2C19 Supersomes, luciferin-H EGE luminescence, 30 min; inhibition, % at 5 µM; 96,000 tested, 21% active; AID 778;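 active = CYP2C19 inhibition above a set limit at 5 µM in the primary screen, cut at about 50% in these data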;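 note: plate controls were negative control wells for no effect and 2.5 mM tranylcypromine positive control for full effect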
CYP2C19 activ = cytochrome P450 2C19 (human) activation; P33261; recombinant CYP2C19, luciferin-H EGE luminescence; active compounds read high; 0 = fully inhibited enzyme, 1 = untreated enzyme; activation factor at 5 µM; 96,000 tested, under 10 active; AID 1025;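 active = activation factor of at least 2 at 5 µM in the primary screen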;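 note: 0 = wells with 2.5 mM tranylcypromine and 1 = vehicle-only wells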
CYP2C9 act = increases human cytochrome P450 2C9 activity | P11712 | recombinant CYP2C9, luciferin-H conversion, luminescence; active compounds read high; factor 1 = untreated enzyme, 0 = blocked | activation factor at 5 µM | 96,000 tested, 1.4% active | AID 1024;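 active = activation factor of 2 or more for CYP2C9 at a 5 µM dose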;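 note: 0 = sulfaphenazole-blocked wells and 1 = vehicle-only wells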
CYP2C9 inh = human CYP2C9 inhibition; CYP2C9 Supersomes, luciferin-H conversion, luminescence; inhibition, % at 5 µM; 96,000 tested, 20% active; AID 777;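 active = blocking of liver enzyme CYP2C9 beyond about 50% at 5 µM, limit read from the data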
* marks the source's active call; other numbers are inactive results.

`O=S(=O)(c1ccccc1)N1CCN(c2ncnc3sc(-c4ccccc4)cc23)CC1` gave Pyk2 oligo antag -0.72, CYP2C19 inh 82*, CYP2C19 activ 0.2, CYP2C9 act 0.1 and CYP2C9 inh 93*.
`Cc1noc(C)c1COC(=O)C1CC(O)CN1S(=O)(=O)c1ccc(Cl)cc1` (stereo not drawn) gave Pyk2 oligo antag 0.5, CYP2C19 inh 71*, CYP2C19 activ 0.3, CYP2C9 act 0.7 and CYP2C9 inh 26.
For O=C(c1ccc(Cl)cc1)C1CCN(C(=O)NC2CCCCC2)CC1 the results were Pyk2 oligo antag -0.31, CYP2C19 inh 93*, CYP2C19 activ 0.1, CYP2C9 act 0.2 and CYP2C9 inh 85*.
For CC(=O)n1nc(-c2ccco2)nc1N the results were Pyk2 oligo antag 0.77, CYP2C19 inh -3, CYP2C19 activ 1, CYP2C9 act 1.1 and CYP2C9 inh -7.
For Nc1cc(OC(=O)c2cccs2)nn1S(=O)(=O)c1ccccc1 the results were Pyk2 oligo antag 0.61, CYP2C19 inh 13, CYP2C19 activ 0.9, CYP2C9 act 0.6 and CYP2C9 inh 40.
For COc1cc(NC(=O)Cc2ccc(Cl)cc2)ccc1NC(=O)c1ccco1 the results were Pyk2 oligo antag -1.4, CYP2C19 inh 23, CYP2C19 activ 0.8, CYP2C9 act 0.6 and CYP2C9 inh 41.
Screening Cn1ncc(Br)c1C(=O)Nc1ccc(Cl)cn1 returned Pyk2 oligo antag 0.47, CYP2C19 inh 12, CYP2C19 activ 0.9, CYP2C9 act 0.9 and CYP2C9 inh 12.
`COc1cccc(NS(=O)(=O)c2c(C)n(C)c(=O)n(C)c2=O)c1` gave CYP2C19 inh 15, CYP2C19 activ 0.8, CYP2C9 act 1 and CYP2C9 inh 0.
Screening N#CC1=C(N)C(C#N)(C#N)[C@H](c2ccncc2)[C@H]2CN(C(=O)OCc3ccccc3)CC=C12 returned Pyk2 oligo antag -0.27.
Screening CC1=CC(C)(C)N(S(=O)(=O)c2ccc(C)cc2)c2ccc(C)cc21 returned Pyk2 oligo antag -0.34, CYP2C19 inh 38, CYP2C19 activ 0.6, CYP2C9 act 0.6 and CYP2C9 inh 40.
O=C(NNC(=O)C1CCN(S(=O)(=O)c2ccc(Cl)cc2)CC1)c1ccccc1 was read as Pyk2 oligo antag 0.1.
Screening COCCOc1cc(Nc2nnc(C(F)(F)F)s2)c(Cl)cc1Cl returned Pyk2 oligo antag -2.7, CYP2C19 inh 66*, CYP2C19 activ 0.3, CYP2C9 act 0.1 and CYP2C9 inh 92*.
For O=c1c2cnn(-c3ccccc3)c2ncn1Cc1cccnc1 the results were Pyk2 oligo antag 0.79, CYP2C19 inh 40, CYP2C19 activ 0.6, CYP2C9 act 0.8 and CYP2C9 inh 20.
`Cc1cc(N2CCCC2)c(C)cc1C=O` gave Pyk2 oligo antag 1.7, CYP2C19 inh 28, CYP2C19 activ 0.7, CYP2C9 act 0.4 and CYP2C9 inh 62*.
`Cc1ccc(C(=O)NCc2ccco2)cc1S(=O)(=O)N1CCOCC1` gave Pyk2 oligo antag 0.01, CYP2C19 inh -3, CYP2C19 activ 1, CYP2C9 act 1 and CYP2C9 inh 4.
Screening Cc1ccccc1Sc1ncnc2onc(C)c12 returned Pyk2 oligo antag 0.68, CYP2C19 inh 96*, CYP2C19 activ 0, CYP2C9 act 0.5 and CYP2C9 inh 49.
For Cc1ccsc1/C=N/n1cnc2sc(C)c(C)c2c1=O the results were Pyk2 oligo antag 0.55, CYP2C19 inh 12, CYP2C19 activ 0.9, CYP2C9 act 0.6 and CYP2C9 inh 35.
O=C(Nc1ccncc1)C1COc2ccccc2O1 (stereo not drawn) was read as Pyk2 oligo antag 0.53, CYP2C19 inh 96*, CYP2C19 activ 0, CYP2C9 act 0.5 and CYP2C9 inh 52*.
Screening COc1ccccc1NC(=O)CSc1nnc(C2CCCCC2)n1C returned Pyk2 oligo antag 0.08, CYP2C19 inh 65*, CYP2C19 activ 0.3, CYP2C9 act 0.9 and CYP2C9 inh 8.
Screening Cc1nn(-c2ccc(Cl)c(Cl)c2Cl)c(=O)c2ccccc12 returned Pyk2 oligo antag -0.91, CYP2C19 inh 71*, CYP2C19 activ 0.3, CYP2C9 act 0.5 and CYP2C9 inh 54*.
Screening CCCC(C(=O)NCc1ccco1)N(C(=O)CNS(=O)(=O)c1ccccc1)c1ccccc1OC (stereo not drawn) returned Pyk2 oligo antag -0.2, CYP2C19 inh 40, CYP2C19 activ 0.6, CYP2C9 act 0.9 and CYP2C9 inh 12.
O=C1CN(C(=O)COC(=O)CCC(=O)c2ccc3c(c2)OCCO3)c2ccccc2N1 was read as Pyk2 oligo antag 2.6, CYP2C19 inh 11, CYP2C19 activ 0.9, CYP2C9 act 1.1 and CYP2C9 inh -10.
Screening COCCCNC(=O)c1cc2c(-c3ccc(Cl)cc3)nn(C)c2s1 returned CYP2C19 inh 8, CYP2C19 activ 0.9, CYP2C9 act 0.8 and CYP2C9 inh 22.
Screening O=C(O)c1cc(-c2ccc(O)cc2)nc2ccccc12 returned CYP2C19 inh -12, CYP2C19 activ 1.1, CYP2C9 act 1 and CYP2C9 inh -3.
For O=C(Nc1cccc(NC(=O)c2nccc3ccccc23)c1)c1ccco1 the results were Pyk2 oligo antag -0.33, CYP2C19 inh 6, CYP2C19 activ 0.9, CYP2C9 act 2* and CYP2C9 inh -100.
`S=C(NCc1ccccc1)NCC1COc2ccccc2O1` (stereo not drawn) gave Pyk2 oligo antag -0.3, CYP2C19 inh 93*, CYP2C19 activ 0.1, CYP2C9 act 0.2 and CYP2C9 inh 81*.
`Cc1cccc2cc(COC(=O)C3CCCO3)c(=O)[nH]c12` (stereo not drawn) gave Pyk2 oligo antag 1.2, CYP2C19 inh -11, CYP2C19 activ 1.1, CYP2C9 act 1.1 and CYP2C9 inh -6.
O=C(CSc1ncn(-c2ccccc2)n1)Nc1nc2c(s1)CCCC2 was read as Pyk2 oligo antag -0.34, CYP2C19 inh 44, CYP2C19 activ 0.6, CYP2C9 act 0.4 and CYP2C9 inh 64*.
Cc1[nH]n(-c2ccc([N+](=O)[O-])cc2)c(=O)c1C=NCCN1CCN(C(=O)c2ccccc2)CC1 was read as Pyk2 oligo antag 1.2, CYP2C19 inh 59*, CYP2C19 activ 0.4, CYP2C9 act 0.3 and CYP2C9 inh 65*.
For OC1(c2cccc(F)c2)CCN(Cc2ccncc2)CC1 the results were Pyk2 oligo antag -0.54, CYP2C19 inh 65*, CYP2C19 activ 0.3, CYP2C9 act 1 and CYP2C9 inh 2.
For Cc1ccc(F)cc1NC(=O)C1CCCN(c2ncccn2)C1 (stereo not drawn) the results were Pyk2 oligo antag 0.73, CYP2C19 inh 94*, CYP2C19 activ 0.1, CYP2C9 act 0.1 and CYP2C9 inh 94*.
`COc1ccc(C)cc1S(=O)(=O)N(CC(=O)Nc1ccc2c(c1)OCCO2)Cc1ccccc1` gave Pyk2 oligo antag -1.6, CYP2C19 inh 100*, CYP2C19 activ 0, CYP2C9 act 0 and CYP2C9 inh 98*.
`O=S(=O)(c1ccccc1)N1CCn2c(nc3ccccc32)C1` gave CYP2C19 inh 71*, CYP2C19 activ 0.3, CYP2C9 act 0.8 and CYP2C9 inh 24.
